We go through 30 compounds from PubChem BioAssay (NCATS).

Molecules are shown by their SMILES. Results filed as inconclusive are left out. Activity calls are given as the source filed them. Unless noted, calls come from the whole dose curve.

Assay [1] can be described thus: qHTS for Inhibitors of the Functional Ribonucleoprotein Complex (vRNP) of Lassa (LASV) Arenavirus: LASV Primary Screen - GLuc reporter signal (AID 1347082; calls by dose curve; tested in HEK293 reporter line; note: nearly all actives have a fitted effect of over 60% in size).
Assay [2] can be described thus: qHTS for Inhibitors of the Functional Ribonucleoprotein Complex (vRNP) of Lassa (LASV) Arenavirus: Viability assay - alamar blue signal for LASV Primary Screen (AID 1347083; calls by dose curve; tested in HEK293 reporter line; note: nearly all actives have a fitted effect of over 80% in size).
The nature of assay [3]: qHTS for Inhibitors of the Functional Ribonucleoprotein Complex (vRNP) of Lymphocytic Choriomeningitis Arenaviruses (LCMV): Viability assay - alamar blue signal for LCMV Primary Screen (AID 1347085; calls by dose curve; tested in HEK293 reporter line; note: nearly all actives have a fitted effect of over 80% in size).
Assay [4] has as its target Nucleoprotein (Lymphocytic choriomeningitis virus (strain Armstrong)) (UniProt P09992). The assay is described as follows: qHTS for Inhibitors of the Functional Ribonucleoprotein Complex (vRNP) of Lymphocytic Choriomeningitis Arenaviruses (LCMV): LCMV Primary Screen - GLuc reporter signal (AID 1347086). Note: nearly all actives have a fitted effect of over 70% in size.
Potency is the fitted concentration of half-maximal effect.

Chain of Nucleoprotein (Lymphocytic choriomeningitis virus (strain Armstrong)) (P09992 whole entry, looked up): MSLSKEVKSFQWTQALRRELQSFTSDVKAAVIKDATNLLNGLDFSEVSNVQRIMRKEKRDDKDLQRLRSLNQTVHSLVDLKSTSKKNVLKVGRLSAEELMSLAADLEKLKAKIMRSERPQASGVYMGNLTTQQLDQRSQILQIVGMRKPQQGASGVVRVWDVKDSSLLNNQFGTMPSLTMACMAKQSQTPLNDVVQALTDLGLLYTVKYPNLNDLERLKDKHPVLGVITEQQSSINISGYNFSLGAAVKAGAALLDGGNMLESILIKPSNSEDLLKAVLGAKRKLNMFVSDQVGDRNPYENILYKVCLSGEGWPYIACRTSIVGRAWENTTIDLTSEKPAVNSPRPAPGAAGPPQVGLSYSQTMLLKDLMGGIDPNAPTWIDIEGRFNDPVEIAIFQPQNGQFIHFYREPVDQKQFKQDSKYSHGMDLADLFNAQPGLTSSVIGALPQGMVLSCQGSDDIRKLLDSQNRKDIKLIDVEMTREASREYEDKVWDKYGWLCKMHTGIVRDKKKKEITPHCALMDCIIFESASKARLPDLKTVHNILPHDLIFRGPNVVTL

For the compound `CC(C)C(=O)COc1c2occc2cc2ccc(=O)oc12`, the Potency result in assay [1], in assay [2], in assay [3] and in assay [4] was “inactive” throughout.
Take `O=C(O)COc1ccc(Cl)cc1CO`: the Potency entry in assay [1], in assay [2], in assay [3] and in assay [4] was “inactive” throughout.
Regarding `Cn1c2c(c(=O)c3ccccc31)CCC(C)(C)O2`, the Potency result in assay [1], in assay [2], in assay [3] and in assay [4] was “inactive” throughout.
On to `O=c1[nH]cnc2c1ncn2C1OCC(O)C(O)C1O` (stereo not given), for which the Potency result in assay [1], in assay [2], in assay [3] and in assay [4] was “inactive” each time.
As for `O=C(OCc1ccccc1)c1ccccc1O`, the Potency result in assay [1], in assay [2], in assay [3] and in assay [4] was “inactive” in each case.
For `COc1ccc2c(c1)CC1c3c(cc4c(c3-2)OCO4)CC[N+]1(C)[O-]` (stereo not given), the Potency result in assay [1], in assay [2], in assay [3] and in assay [4] was “inactive” each time.
Turning to `CC(C)(OC1OC(CO)C(O)C(O)C1O)[C@H]1Oc2ccc3ccc(=O)oc3c2[C@H]1O` (stereo not given in full), the Potency result in assay [1], in assay [2], in assay [3] and in assay [4] was “inactive” in each case.
For the compound `C=CC(C)(CCC=C(C)C)OC(=O)CC` (stereo not given), the Potency result in assay [1], in assay [2], in assay [3] and in assay [4] was “inactive” in each case.
For `O=C1CCC[C@H]2[C@@H]3CCCN4CCC[C@H](CN12)[C@H]34`, the Potency entry in assay [1], in assay [2], in assay [3] and in assay [4] was “inactive” in each case.
Take `CCn1c(-c2nonc2N)nc2cncc(CNC3CCNCC3)c21`: the Potency in assay [1] is 24.3 µM (active); in assay [2], 17.2 µM (active); in assay [3], 24.3 µM (active); in assay [4], 38.5 µM (active).
Regarding `CO[C@H]1/C=C\O[C@@]2(C)Oc3c(C)c(O)c4c(O)c(c5c(nc6cc(C)ccn65)c4c3C2=O)NC(=O)C(C)=CC=C[C@H](C)[C@H](O)[C@@H](C)[C@@H](O)[C@@H](C)[C@H](OC(C)=O)[C@H]1C`, the Potency result in assay [1], in assay [2], in assay [3] and in assay [4] was “inactive” in each case.
For `COc1cc(C)ccc1C(C)C`, the Potency result in assay [1], in assay [2], in assay [3] and in assay [4] was “inactive” each time.
In the case of `CCCCCCCCOS(=O)(=O)O`, the Potency entry in assay [1], in assay [2], in assay [3] and in assay [4] was “inactive” in each case.
Consider `CC(C)C(O)(C(=O)OC[C@@H]1CC[N+]2([O-])CCCC12)C(C)O` (stereo not given in full), for which the Potency result in assay [1], in assay [2], in assay [3] and in assay [4] was “inactive” each time.
With `C[C@@H]1C2C[C@@]34COC(=O)C3=CC=C[C@H]4[C@@]13C[C@H](c1ccoc1)O[C@@H]3O2`, the Potency result in assay [1], in assay [2], in assay [3] and in assay [4] was “inactive” each time.
With `CCCCOC(=O)C(C)OC(=O)CCC` (stereo not given), the Potency result in assay [1], in assay [2], in assay [3] and in assay [4] was “inactive” in each case.
For the compound `O=C1c2cc(CO)cc(O)c2C(=O)c2c(O[C@@H]3OC(CO)[C@@H](O)[C@@H](O)[C@@H]3O)cccc21` (stereo not given in full), the Potency result in assay [1], in assay [2], in assay [3] and in assay [4] was “inactive” in each case.
With `CC(C)(O)[C@@H]1CC(=O)[C@]2(C)[C@H](CC[C@@]3(C)[C@H](c4ccoc4)OC(=O)[C@H]4O[C@]432)[C@@]1(C)/C=C\C(=O)O`, the Potency entry in assay [1], in assay [2], in assay [3] and in assay [4] was “inactive” throughout.
As for `COC(=O)C1(Cc2ccc(O)c(CC3OC3(C)C)c2)OC(=O)C(O)=C1c1ccc(O)cc1` (stereo not given), the Potency result in assay [1], in assay [2], in assay [3] and in assay [4] was “inactive” in each case.
Consider `CC1(C)CCC[C@]2(C)[C@H]3Cc4cc(O)ccc4O[C@]3(C)CC[C@@H]12`, for which the Potency result in assay [1], in assay [2], in assay [3] and in assay [4] was “inactive” each time.
In the case of `CC[C@@H](C)[C@@H](O)[C@H](C)C(=O)[C@H](C)/C=C(\C)C[C@H](C)[C@@H]1OC(=O)[C@H]1CC`, the Potency result in assay [1], in assay [2], in assay [3] and in assay [4] was “inactive” throughout.
As for `COc1ccc(/C=C/C(=O)O)cc1`, the Potency entry in assay [1], in assay [2], in assay [3] and in assay [4] was “inactive” throughout.
For the compound `CC(C)c1cc(C(=O)N2Cc3ccc(CN4CCN(C)CC4)cc3C2)c(O)cc1O`, the Potency is 0.968 µM (active) in assay [1], 0.544 µM (active) in assay [2], 0.685 µM (active) in assay [3] and 0.485 µM (active) in assay [4].
`CC(=O)OC[C@@]12C(=O)[C@@H](O)[C@@H](C)[C@]3(C[C@@H](c4ccoc4)O[C@@H]3OC(C)=O)[C@H]1CCC[C@]21CO1`: the Potency entry in assay [1], in assay [2], in assay [3] and in assay [4] was “inactive” throughout.
In the case of `CC1(C)CC[C@]2(C(=O)O)[C@H](O)C[C@]3(C)C(=CCC4[C@@]5(C)C[C@H](O)[C@H](O)[C@@](C)(CO)C5CC[C@]43C)[C@@H]2C1` (stereo not given in full), the Potency entry in assay [1], in assay [2], in assay [3] and in assay [4] was “inactive” in each case.
Turning to `C/C=C(/CC[C@@H](C)[C@H]1CC[C@H]2C3=CC[C@H]4[C@H](C)[C@@H](O)CC[C@]4(C)[C@H]3CC[C@]12C)C(C)C`, the Potency result in assay [1], in assay [2], in assay [3] and in assay [4] was “inactive” in each case.
As to `COC(=O)Nc1ccc(C)c(NC(=O)OC)c1`, the Potency result in assay [1], in assay [2], in assay [3] and in assay [4] was “inactive” in each case.
On to `C/C(=C/CCC(C)(O)C1CC[C@@]2(C)[C@@H]3CC=C4[C@@H](CC[C@H](O[C@H]5O[C@@H](CO)[C@H](O)[C@@H](O)[C@@H]5O)C4(C)C)[C@]3(C)C(=O)C[C@]12C)CO[C@@H]1O[C@H](CO)[C@@H](O)[C@H](O)[C@H]1O` (stereo not given in full), for which the Potency result in assay [1], in assay [2], in assay [3] and in assay [4] was “inactive” in each case.
Consider `COc1ccc(CCC(=O)O)cc1`, for which the Potency result in assay [1], in assay [2], in assay [3] and in assay [4] was “inactive” throughout.
As to `COc1cc(C(=O)O[C@H]2C/C(C)=C/CC/C(C)=C/[C@@H](O)C2C(C)C)ccc1O` (stereo not given in full), the Potency result in assay [1], in assay [2], in assay [3] and in assay [4] was “inactive” throughout.
